Reference: ChEMBL document CHEMBL4513216, “Probing the Open Global Health Chemical Diversity Library for Multistage-Active Starting Points for Next-Generation Antimalarials” (ACS Infect Dis, 2020)
The whole screen tested about 69,000 compounds, of which about 8,600 (12%) showed an effect of 50% or more. The sample holds strong results, similar compounds and a random draw of the others, so the mix is not that of the screen.

Each compound was assayed on Plasmodium berghei (assay: Screen against P. berghei liver stage (PbLuc), transformed with Luciferase, at 10uM). Details: tested at 10 uM.
Type: functional, HepG2

Compound	INHIBITION [%]
O=S(=O)(c1c(N2CCCCC2)ccc2nonc12)N1CCCCC1	8.41
CCc1ncc(C(=O)N2CCCC2Cn2cccn2)s1 (centres undefined)	49.8
Cc1cccc(CN2CCC3(CCCN(CC(=O)N(C)C)C3)C2)n1 (centres undefined)	51.2
CSCC[C@H](NC(C)=O)C(=O)N(C)Cc1ccc(-n2cccn2)cc1	54.4
Cn1cc(CNC2CCc3c(ccc(=O)n3C)C2)cn1 (centres undefined)	18.6
CC(C)C(NC(=O)C1CCCC1)c1cc(O)nc(-c2cccnc2)n1 (centres undefined)	28.925
Cc1cc(C(=O)N2CCCC(C)C2)ccc1NCC(=O)N1CCOCC1 (centres undefined)	-47.6
COc1cc(CN(C)Cc2cccnc2)c(SC)cc1OC	54.7
N#CC1(C(=O)N2C[C@@H]3CC[C@H]2CN(Cc2ccncc2)C3)CCOCC1	26.5
N#Cc1ccnc(N2CCN(C(=O)NC3CCS(=O)(=O)C3)CC2)c1 (centres undefined)	-19.9
CSc1ccc(CN2CCC(CCC(=O)Nc3ccccc3)CC2)cc1	64.5
O=c1c(S(=O)(=O)N2CCCC2)cccn1Cc1c(F)cccc1Cl	7.92
CCNc1nc2cn(-c3ccc(Cl)cc3)c(=O)c-2c[nH]1	-64.5
COc1ccc(CCN2CCCC(CN(C)Cc3[nH]cnc3C)C2)cc1 (centres undefined)	16.3
CC(NCc1nnc2n1CCCC2)C(=O)N1CCc2sccc2C1 (centres undefined)	-21.9
O=S(=O)(c1cn[nH]c1)N1CCCC1c1cc[nH]n1 (centres undefined)	-12.9
O=c1ccc2c(n1CCN1CCCC1)CCN(c1ncccn1)CC2	29.5
CN(Cc1noc(C(C)(C)C)n1)Cc1ccccc1N1CCCC1	-2.92
CC(c1ccccn1)N(C)Cc1cc2cc3c(cc2[nH]c1=O)OCO3 (centres undefined)	21.8
Cc1cn([C@@H]2CC3(CCNCC3)OC[C@@]2(C)O)c(=O)[nH]c1=O	37.1
Cc1nc(CN2CCCC(c3nc(C)n4c(C)c(C)sc34)C2)co1 (centres undefined)	19.6
Cc1ccoc1C(=O)N1CC[C@@H]2CN(C3CCOCC3)CCO[C@@H]2C1	4.98
CC(=O)N(Cc1ncc(C)o1)C1CCN(CCn2cccn2)C1 (centres undefined)	40.8
CC(C)Nc1cccc(CNC(=O)N2CCC[C@@H]2CO)c1	52.2
CN(Cc1cc(Br)cn1C)C(=O)Cc1cccnc1	-91.4
O=C(NC[C@]12COC[C@H]1CN(C1CCOCC1)C2)c1ccco1	38.7

Compound	INHIBITION [%]
NC(=O)c1ccc(N2CCCCC2)c(NC(=O)c2cncc(Br)c2)c1	46.8
Cc1nnc(N2CC[C@H]3C[C@H](C(=O)N4CCOCC4)O[C@H]3C2)s1	50
Cn1cccc1C(=O)N[C@@H]1CN(Cc2cccs2)[C@@H]2COC[C@@H]21	-4.88
Cc1csc(Nc2cc(C3CN(c4ccncn4)C3)nc(C)n2)n1	68.4
O=C(CN1CC(c2nc(C3CC3)no2)C1)N1CCOCC1	29.7
Cc1noc([C@@]23CCO[C@@H]2CCN(Cc2scnc2C)C3)n1	18.6
CC(c1nc(C2CC2)no1)N1CCN(Cc2noc(C3CC3)n2)CC1 (centres undefined)	51.1
CC1(C)Oc2ccc(S(=O)(=O)NCCCn3ccnc3)cc2NC1=O	17.4
NC1(CNC(=O)c2cc3ccccc3[nH]2)CCCC1	-8.28
Cc1nc(CC(=O)NCCNc2nccc(C(F)(F)F)n2)cs1	22.6
O=C(CC1CCCC1)N1CCC2(CC1)[C@H](O)C[C@@H]2O	33.4
Cn1nccc1C1CCN(Cc2csc(-c3ncccn3)n2)CC1	11.1
O=C(NC[C@]1(O)CCN(Cc2ccsc2)C[C@H]1O)c1c[nH]cn1	-0.275
COc1ccc(C(C)Nc2ncc(C(N)=O)cc2Cl)cc1OC (centres undefined)	-59.5
COCCN(Cc1cnn(C)c1)C(=O)C1CCC(=O)N(C2CCCC2)C1 (centres undefined)	20.3
NC(=O)c1csc(C(=O)N2CCCCC2Cn2cccn2)c1 (centres undefined)	17.8
Cc1nccn1C1CCCN(C(=O)C2=NN(C)C(=O)CC2)C1 (centres undefined)	51.6
CSc1ccc(CNC2CCN(CCc3ccncc3)CC2)cc1	16.1
Cc1nc2c(c(C)c1CC(=O)NCc1cccs1)c(=O)[nH]n2C	-0.219
Cc1ccnc(NC(=O)c2cccc(OCc3nnnn3C)c2)c1	39.8
Cc1noc(C)c1C(=O)N(C)C(C)c1cccnc1 (centres undefined)	79
CCCn1ncc(CN(Cc2ccsc2)Cc2ccco2)c1C	13
CCN(c1ccc(C(=O)N2CCCC2c2cnn(C)c2)cn1)C(C)C (centres undefined)	48.4
CNC(=O)c1ccccc1-c1ccc(S(C)(=O)=O)cc1	-19.1
CCOc1cc(C)nc(N2CCN(C(=O)c3cn[nH]c3CC)CC2)n1	44.1
Fc1cnc(N2CC[C@@H]3O[C@@H](COCc4cccnc4)CC[C@@H]32)nc1	31.4

Compound	INHIBITION [%]
CCN(C(=O)CN1CCn2c(nnc2C2CC2)C1)C1=CCCCC1	51.2
Cc1ccc(C(=O)O)cc1CNC(=O)CN1CC(C)(C)[C@@](C)(O)C1	28.7
Cc1noc(C)c1CN1C[C@@H]2CC(F)(F)C[C@@H]2C1	87.2
O=S(=O)(NCC(O)c1ccc(C(F)(F)F)cc1)C1CC1 (centres undefined)	72.2
CC(C)(C)n1cc(NC(=O)C2CN(Cc3ccccc3)CCO2)cn1 (centres undefined)	-43.3
Cn1ccnc1CN1CCN(CC2CC2)[C@@H]2CS(=O)(=O)C[C@@H]21	56.7
Cc1cnn(CC2CCN(CC(O)Cn3cccn3)CC2)c1 (centres undefined)	68.5
CCC(C)(NCC(=O)NC(C)C)c1nc(C)cs1 (centres undefined)	76.7
Cc1nn(CCCNC(=O)C2CCN(S(C)(=O)=O)CC2)c(Cl)c1Cl	14.8
Cc1ccc(Oc2ncccc2CNS(=O)(=O)N2CCOCC2)cn1	70.1
CC(C)(NC(=O)CCc1ccco1)c1ccc2c(c1)OCCO2	10.6
CC(=O)N1CCCC2(C1)CN(C(=O)C1CCCCC1)CCO2 (centres undefined)	9.97
Cc1cnc(N2CC[C@@H]3O[C@@H](COCC(=O)N(C)C)CC[C@@H]32)nc1	18.2
Oc1cc(-c2ccccn2)nc(C2CCN(Cc3ccncc3)CC2)n1	-44.8
Cc1cccc(N2CCC(NCc3cnc(C4CCC4)s3)CC2)n1	36.5
CCn1cc(NC(=O)C2CCN(CC(=O)NC3CCCC3)CC2)cn1	-10.6
Cc1cc(C2CCNCC2)nc(-c2ccsc2)n1	20.2
Cc1nnc(N2CCOC(CN(C)C)C2)c(C#N)c1C (centres undefined)	49.25
Cc1ccc(C(=O)NCCNCC2CNc3ccnn3C2)cc1F (centres undefined)	59.3
CN1C(=O)[C@@H]2CC[C@H]1CN(C(=O)c1nnc3n1CCCCC3)C2	-89.9
CN(C)CCN(C)C(=O)Cn1cccc2cc(-c3ccc(F)cc3)nc1-2	26.7
CCCC(=O)N1CCOC2(COCCN(CC(=O)NC)C2)C1 (centres undefined)	3.25
Cc1cc(C)c(S(N)(=O)=O)cc1C(=O)NCC1Cc2ccccc2O1 (centres undefined)	-9.82
COCCNC(=O)C(C)N1CCN(C)CC1 (centres undefined)	4.41
CSCCC(O)C(=O)N(C)Cc1cnn(-c2ccc(F)cc2)c1 (centres undefined)	24.2
CC(C)NC1CCc2[nH]c(=O)ccc2C1 (centres undefined)	86.2

Compound	INHIBITION [%]
CN(Cc1ccncc1)Cc1cnn(-c2ccc(F)cc2)c1	51.8
COc1cc(/C=C/c2ncc(C(=O)O)s2)cc(Cl)c1O	-20.9
CCC(C)NC(=O)c1nnn(-c2ccc(Br)cc2)n1 (centres undefined)	-10.6
CN1CCN(C)C(CNC(=O)N(C)Cc2ccccc2Cl)C1 (centres undefined)	17.1
COc1c(CNCC(=O)N2CCN(C)CC2)c(C(C)C)nn1C	42.1
COCCc1nnc(NC(=O)CSCc2ccccc2)o1	2.84
O=C(NCCNS(=O)(=O)c1cccc(Cl)c1)C1CCCO1 (centres undefined)	38.9
Cc1nn(C)c2cnn(Cc3ccc(C(=O)NCC4CC4)o3)c12	38.3
COCCc1noc(CN2CCCC2c2c(C)nn(C)c2OC)n1 (centres undefined)	17.4
c1cncc(N2CCCn3nnc(COCC4CC4)c3C2)c1	20.6
CN1CCN(Cc2cn3c(n2)CN(C(=O)c2ccco2)CC3)CC1	17.4
O=C(c1cccc(OCc2cscn2)c1)N1CCOCC1	45.75
COc1cc(N2CCC(c3nccn3Cc3ccccc3)CC2)ncn1	11.7
Cc1ncsc1CNC(=O)N(CCCO)C1CCc2ccccc21 (centres undefined)	-7.35
Cc1ncsc1CCN(C)C(=O)C(c1cccnc1)N1CCOCC1 (centres undefined)	0.266
CCOc1ncccc1C(=O)N1CCCC(c2nncn2C)C1 (centres undefined)	-98.8
O=C(O)c1ccc2c(CN3CCCC3)c[nH]c2c1	42.3
CNC(=O)C1CCN(c2ncc3c(n2)CCN3c2ccccc2)C1 (centres undefined)	-105
CC(C)C(=O)N1CCCC2(CCCN2Cc2cccnc2)C1 (centres undefined)	10.5
COc1ccc(-c2ncccc2C(=O)N2C[C@@H]3CC[C@H]2C3)cn1	29.1
O=C(Cn1cnc2cc3c(cc21)OCCCO3)NC1CCCCC1	13.7
CS(=O)(=O)c1cn[nH]c1C1CCCN1C(=O)c1cccnc1 (centres undefined)	24.4
CCc1nccn1-c1cccc(C2CCN(C(=O)COC)CC2)n1	20.8
O=S(=O)(C1CC1)N1CC[C@H](OCC2CC2)[C@@H]1Cc1cccnc1	-4.02
O=C(c1c2c(N3CCCC3)ncnc2n2ccccc12)N1CCCC1	47.4
CS(=O)(=O)NCc1cc(-c2cc(F)cc(F)c2)nc(N2CCOCC2)n1	-4.82
